These results are taken from PubChem BioAssay (EPA / NIEHS).

Activity calls are given as the source filed them. The calls were made as follows: active = hit-call score of the fitted dose curve at least 0.9, where 1 is the maximum; inactive = score below 0.9.

Read-out in test [1]: C-C motif chemokine 2 (Homo sapiens) (UniProt P13500)
Put plainly: BSK_KF3CT_MCP1: BioMAP Diversity Plus: KF3CT Assay for Monocyte Chemoattractant Protein 1 (MCP1/CCL2) Biomarker Activity (AID 2283073). The settings on record: primary human keratinocytes with fibroblasts; actives raise or lower the signal. A digest of the protocol: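 Biomarker MCP-1 is measured by ELISA in primary human keratinocytes co-cultured with foreskin fibroblasts, 24 h after chemical treatment; DMSO serves as the negative control and activity baseline.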

Read-out in test [2]: Matrix Metallopeptidase 9 (MMP9), MMP9 (gene 4318)
In words: BSK_KF3CT_MMP9: BioMAP Diversity Plus: KF3CT Assay for Matrix Metallopeptidase 9 (MMP9) Biomarker Activity (AID 2283074).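 As to AC50: MMP9 protein level quantified by ELISA in the co-culture.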 The settings on record: primary human keratinocytes with fibroblasts; actives raise or lower the signal. The method, boiled down:
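ELISA read-out of MMP-9 at 24 h post-dosing in a co-culture of human skin keratinocytes and foreskin fibroblasts. Gain or loss of signal was fitted in both directions against DMSO.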

Read-out in test [3]: urokinase plasminogen activator (uPA), PLAU (gene 5328)
In words: BSK_KF3CT_uPA: BioMAP Diversity Plus: KF3CT Assay for urokinase plasminogen activator (uPA) Biomarker Activity (AID 2283075). The settings on record: primary human keratinocytes with fibroblasts; actives raise or lower the signal. A digest of the protocol: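 Skin co-culture (keratinocytes + foreskin fibroblasts), human primary; 24 h post-dose; uPA by ELISA; gain/loss fit vs DMSO baseline.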

Read-out in test [4]: CD40, CD40 (gene 958)
In words: BSK_LPS_CD40: BioMAP Diversity Plus: LPS Assay for CD40 Biomarker Activity (AID 2283076). The conditions noted are these: primary human HUVEC with PBMC; actives raise or lower the signal. The method, boiled down: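 Using a multiplexed primary human co-culture (umbilical vein endothelium plus PBMC), CD40 was read by ELISA 24 h after dosing, with cytotoxicity tracked by sulforhodamine B staining of parallel cultures and activity fitted bidirectionally versus DMSO.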

Read-out in test [5]: E-selectin (Homo sapiens) (UniProt P16581)
In words: BSK_LPS_Eselectin: BioMAP Diversity Plus: LPS Assay for Eselectin Biomarker Activity (AID 2283077). The conditions noted are these: primary human HUVEC with PBMC; actives raise or lower the signal. A digest of the protocol:
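Dose chemical onto LPS-driven HUVEC/PBMC co-culture; after 24 h, run ELISA for E-selectin; fit up- and down-going responses relative to DMSO control.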

Read-out in test [6]: Interleukin-8 (IL8), CXCL8 (gene 3576)
In words: BSK_LPS_IL8: BioMAP Diversity Plus: LPS Assay for Interleukin-8 (IL8) Biomarker Activity (AID 2283078). The conditions noted are these: primary human HUVEC with PBMC; actives raise or lower the signal. The method, boiled down:
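In this LPS system, chemical-treated human umbilical vein endothelium/PBMC co-cultures were harvested at 24 h for IL-8 ELISA.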

Read-out in test [7]: Interleukin-1 alpha (IL1a), IL1A (gene 3552)
Put plainly: BSK_LPS_IL1a: BioMAP Diversity Plus: LPS Assay for Interleukin-1 alpha (IL1a) Biomarker Activity (AID 2283080). The conditions noted are these: primary human HUVEC with PBMC; actives raise or lower the signal. The method, boiled down:
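Primary human HUVEC and PBMC co-culture stimulated with LPS is dosed and harvested at 24 h. Both increases and decreases in ELISA-measured IL-1a are scored relative to DMSO.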

Read-out in test [8]: Monocyte Chemoattractant Protein-1 (MCP1), CCL2 (gene 6347)
In words: BSK_LPS_MCP1: BioMAP Diversity Plus: LPS Assay for Monocyte Chemoattractant Protein-1 (MCP1) Biomarker Activity (AID 2283081).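 As to AC50: secreted MCP-1 protein quantified by ELISA in culture supernatant.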 The settings on record: primary human HUVEC with PBMC; actives raise or lower the signal. The method, boiled down:
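Values derive from bidirectional fitting against DMSO of ELISA-measured MCP-1 in a human primary endothelial and mononuclear cell co-culture, 24 h after chemical addition under LPS activation.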

The nature of test [9]: BSK_LPS_PGE2: BioMAP Diversity Plus: LPS Assay for Prostaglandin E2 (PGE2) Biomarker Activity (AID 2283082).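 As to AC50: secreted prostaglandin E2 measured by ELISA in LPS-stimulated co-culture.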 The conditions noted are these: primary human HUVEC with PBMC; actives raise or lower the signal. A digest of the protocol:
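PGE2 release measured by ELISA in an LPS-activated co-culture of human umbilical vein endothelial cells and peripheral blood mononuclear cells, read at 24 h post-dosing. DMSO served as baseline for bidirectional curve fitting.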

Read-out in test [10]: Macrophage colony-stimulating factor (MCSF), CSF1 (gene 1435)
Put plainly: BSK_LPS_MCSF: BioMAP Diversity Plus: LPS Assay for Macrophage colony-stimulating factor (MCSF) Biomarker Activity (AID 2283083). The conditions noted are these: primary human HUVEC with PBMC; actives raise or lower the signal. The method, boiled down: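 Bidirectional fit versus DMSO of ELISA-measured M-CSF in co-cultured human umbilical vein endothelial cells and PBMC, sampled 24 h after dosing.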

Read-out in test [11]: Tissue Factor, F3 (gene 2152)
In words: BSK_LPS_TissueFactor: BioMAP Diversity Plus: LPS Assay for Tissue Factor Biomarker Activity (AID 2283084). The settings on record: primary human HUVEC with PBMC; actives raise or lower the signal. The method, boiled down: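 Read-out: CD142 ELISA, 24 h. System: LPS-driven human endothelial/PBMC co-culture. Analysis: up- or down-signal fitted against DMSO.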

Read-out in test [12]: Vascular cell adhesion molecule 1 (VCAM1), VCAM1 (gene 7412)
Put plainly: BSK_LPS_VCAM1: BioMAP Diversity Plus: LPS Assay for Vascular cell adhesion molecule 1 (VCAM1) Biomarker Activity (AID 2283086). The conditions noted are these: primary human HUVEC with PBMC; actives raise or lower the signal. A digest of the protocol: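 VCAM-1 quantified by ELISA in an LPS-activated co-culture of human endothelial cells and peripheral blood mononuclear cells, read 24 h post-treatment. Fitted in both directions versus DMSO; parallel SRB staining flags overt cytotoxicity.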

Read-out in test [13]: CD38, CD38 (gene 952)
Put plainly: BSK_SAg_CD38: BioMAP Diversity Plus: SAg Assay for CD38 Biomarker Activity (AID 2283087). The conditions noted are these: primary human HUVEC with PBMC; actives raise or lower the signal. The method, boiled down: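 CD38 quantified by ELISA (fluorescence) in a superantigen-activated endothelial cell–PBMC co-culture at 24 h post-dose. Activity fitted in both directions relative to DMSO; parallel SRB and Alamar Blue cytotoxicity read-outs.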

Read-out in test [14]: CD40, CD40 (gene 958)
In words: BSK_SAg_CD40: BioMAP Diversity Plus: SAg Assay for CD40 Biomarker Activity (AID 2283088). The settings on record: primary human HUVEC with PBMC; actives raise or lower the signal. The method, boiled down: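 Endpoint derived by fitting increases or decreases versus DMSO controls. CD40 is detected by fluorescence ELISA in a human vascular co-culture of endothelium and PBMC at 24 h.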

Read-out in test [15]: CD69, CD69 (gene 969)
Put plainly: BSK_SAg_CD69: BioMAP Diversity Plus: SAg Assay for CD69 Biomarker Activity (AID 2283089).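 As to AC50: cell surface CD69 protein quantified by ELISA with fluorescence detection.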 The conditions noted are these: primary human HUVEC with PBMC; actives raise or lower the signal. The method, boiled down: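 Primary human vascular co-culture (umbilical vein endothelium with peripheral blood mononuclear cells) exposed to test chemical for 24 h. CD69 levels quantified by fluorescence ELISA; DMSO served as negative control for bidirectional fitting.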

Read-out in test [16]: Monocyte Chemoattractant Protein-1 (MCP1), CCL2 (gene 6347)
In words: BSK_SAg_MCP1: BioMAP Diversity Plus: SAg Assay for Monocyte Chemoattractant Protein-1 (MCP1) Biomarker Activity (AID 2283090). The conditions noted are these: primary human HUVEC with PBMC; actives raise or lower the signal. The method, boiled down:
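Values derive from bidirectional fitting of ELISA-measured MCP1 against DMSO controls. Readings were taken 24 h after dosing human vascular endothelial cells co-cultured with peripheral blood mononuclear cells under superantigen stimulation.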

Read-out in test [17]: E-selectin (Homo sapiens) (UniProt P16581)
In words: BSK_SAg_Eselectin: BioMAP Diversity Plus: SAg Assay for Eselectin Biomarker Activity (AID 2283091). The conditions noted are these: primary human HUVEC with PBMC; actives raise or lower the signal. The method, boiled down: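 Endpoint values derive from bidirectional fitting relative to DMSO, using ELISA-measured E-selectin in a human vascular co-culture (umbilical vein endothelium plus PBMC) sampled 24 h after dosing.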

Read-out in test [18]: Monokine induced gamma interferon (MIG), CXCL9 (gene 4283)
In words: BSK_SAg_MIG: BioMAP Diversity Plus: SAg Assay for Monokine induced gamma interferon (MIG) Biomarker Activity (AID 2283092). The conditions noted are these: primary human HUVEC with PBMC; actives raise or lower the signal. The method, boiled down:
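Endothelial cells and PBMC were co-cultured, exposed to test chemicals, and sampled 24 h later. MIG was measured by ELISA, and responses were fitted in both directions relative to DMSO.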

Chain of E-selectin (Homo sapiens) (P16581 whole entry, looked up): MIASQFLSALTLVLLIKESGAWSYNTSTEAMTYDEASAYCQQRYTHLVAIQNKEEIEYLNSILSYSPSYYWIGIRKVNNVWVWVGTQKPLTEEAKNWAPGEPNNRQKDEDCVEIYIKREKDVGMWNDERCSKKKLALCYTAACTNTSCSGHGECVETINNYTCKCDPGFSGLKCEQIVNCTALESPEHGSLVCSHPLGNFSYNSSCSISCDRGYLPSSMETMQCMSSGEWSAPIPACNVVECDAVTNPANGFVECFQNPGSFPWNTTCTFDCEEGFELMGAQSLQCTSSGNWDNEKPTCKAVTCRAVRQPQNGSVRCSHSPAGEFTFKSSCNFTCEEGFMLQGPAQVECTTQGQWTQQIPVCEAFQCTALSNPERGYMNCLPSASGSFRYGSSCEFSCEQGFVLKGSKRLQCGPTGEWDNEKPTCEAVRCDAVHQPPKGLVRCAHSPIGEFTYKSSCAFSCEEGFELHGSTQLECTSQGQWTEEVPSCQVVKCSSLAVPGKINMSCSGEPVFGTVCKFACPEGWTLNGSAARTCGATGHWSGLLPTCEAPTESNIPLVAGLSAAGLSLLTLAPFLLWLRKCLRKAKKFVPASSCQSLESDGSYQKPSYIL

As usually defined, the AC50 is the concentration giving half of the maximal activity seen. Consider `ClC1=C(Cl)C(Cl)(Cl)C(Cl)=C1Cl`, for which the AC50 in test [1] is 9.19 µM (active); in test [2] it was 9.06 µM (active); in test [3], 10.7 µM (active); in test [4], 10.2 µM (active); in [5], 11.9 µM (active); in test [6] it was 13.9 µM (active). Moreover, the AC50 in [7] is 10.1 µM (active); in test [8] it was 12.3 µM (active); in test [9], 11.6 µM (active); in test [10] it was 9.94 µM (active); in [11], 9.9 µM (active); in test [12] it was 9.81 µM (active). Besides, the AC50 in test [13] was 7.55 µM (active); in test [14], 8.3 µM (active); in [15] it was 8.69 µM (active); in test [16], 10.6 µM (active); in test [17] it was 8.69 µM (active); in test [18] it was 13.8 µM (active).

As for `N#C[C@@H]1CC(F)(F)CN1C(=O)CNC1CC2CCC(C1)N2c1ncccn1` (some centres undefined), the result in test [1], in test [2], in test [3], in [5], in test [6] and in test [7] was inactive. Moreover, the result in [8], in test [11], in test [12], in [17] and in test [18] was inactive. Further, the AC50 in test [4] was 4.2 µM (active); in test [9], 0.939 µM (active); in [10], 2.33 µM (active); in test [13], 4.4 µM (active); in [14] it was 4.8 µM (active); in test [15], 4.59 µM (active). For the same compound, the AC50 in test [16] was 6.57 µM (active).

For the compound `CC(C)(C)c1cccc(C(C)(C)C)c1O`, the figures for the AC50 in [1], in [2] and in [3] were 34.4 µM (active), 36.7 µM (active) and 39 µM (active), respectively. Further, the result in test [4], in [5], in [6], in test [7], in test [8] and in test [9] was inactive. Moreover, the result in test [10], in test [11], in test [12], in test [13], in test [14] and in [15] was inactive. The outcome in test [16], in test [17] and in test [18] was inactive.
